What was measured:
Assay in all cases: DAPPL (digital affinity profiling via proximity ligation, sequencing); 10 mM Tris-HCl pH 7.5, 50 mM NaCl, 1 mM DTT, 4% glycerol, room temperature, 30 min; GST-TFs on glutathione beads, 16-mer random dsDNA library, 0.1% formaldehyde crosslink after washing; high values mean tight binding
ETV5 = ETV5 (Homo sapiens, UniProt P41161 1-510); details: protein: recombinant; tags: N-terminal GST; dsDNA, one strand shown
Outline: (§1)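 Sequencing on an Illumina NextSeq500 followed washing, crosslinking with 0.1% formaldehyde, proximity ligation (BsaI/T4 ligase, 1 h, 37 °C) and PCR amplification of pools that had been incubated for 30 min at room temperature with 200 nmole of a random double-stranded 16-mer DNA library in Tris/NaCl/DTT/glycerol buffer. Each pool held DNA-barcoded human transcription factors, expressed in yeast as GST fusions and captured on glutathione beads, plus a tag-only sample. Binding signal is a hexamer's read frequency for a factor divided by its frequency in the tag-only sample.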

HSF1 = HSF1 (Homo sapiens, UniProt Q00613 1-529); details: protein: recombinant; tags: N-terminal GST; chain copies: 3; dsDNA, one strand shown
Outline: as §1

SPIC = molecular target: T1, SPIC (Homo sapiens, UniProt Q8N5J4 1-248); details: protein: recombinant; tags: N-terminal GST; dsDNA, one strand shown
T1 sequence: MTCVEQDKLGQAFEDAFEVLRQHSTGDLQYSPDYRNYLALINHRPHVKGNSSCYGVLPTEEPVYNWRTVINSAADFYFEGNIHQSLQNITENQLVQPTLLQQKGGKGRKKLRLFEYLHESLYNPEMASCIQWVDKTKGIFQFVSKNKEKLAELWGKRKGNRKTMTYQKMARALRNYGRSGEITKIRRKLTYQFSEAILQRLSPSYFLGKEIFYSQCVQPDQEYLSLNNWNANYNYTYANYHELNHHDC
Outline: as §1

ELF4 = ELF4 (Homo sapiens, UniProt Q99607 1-663); details: protein: recombinant; tags: N-terminal GST; dsDNA, one strand shown
Outline: as §1

ELK4 = molecular target: T2, ELK4 (Homo sapiens, UniProt P28324-2 1-405); details: protein: recombinant; tags: N-terminal GST; dsDNA, one strand shown
T2 sequence: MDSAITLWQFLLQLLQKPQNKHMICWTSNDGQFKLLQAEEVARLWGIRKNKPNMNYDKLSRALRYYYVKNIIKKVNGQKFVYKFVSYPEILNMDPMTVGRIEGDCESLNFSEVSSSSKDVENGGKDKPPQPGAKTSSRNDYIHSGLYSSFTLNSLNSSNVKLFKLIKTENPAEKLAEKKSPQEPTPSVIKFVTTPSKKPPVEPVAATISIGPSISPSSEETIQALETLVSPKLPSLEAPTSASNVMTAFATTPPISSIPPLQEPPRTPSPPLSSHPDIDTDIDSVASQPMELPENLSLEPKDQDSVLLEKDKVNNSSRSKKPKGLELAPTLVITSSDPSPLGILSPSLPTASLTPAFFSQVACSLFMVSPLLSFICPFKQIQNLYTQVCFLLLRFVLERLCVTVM
Outline: as §1

ETV2 = molecular target: T3, ETV2 (Homo sapiens, UniProt O00321 1-342); details: protein: recombinant; tags: N-terminal GST; dsDNA, one strand shown
T3 sequence: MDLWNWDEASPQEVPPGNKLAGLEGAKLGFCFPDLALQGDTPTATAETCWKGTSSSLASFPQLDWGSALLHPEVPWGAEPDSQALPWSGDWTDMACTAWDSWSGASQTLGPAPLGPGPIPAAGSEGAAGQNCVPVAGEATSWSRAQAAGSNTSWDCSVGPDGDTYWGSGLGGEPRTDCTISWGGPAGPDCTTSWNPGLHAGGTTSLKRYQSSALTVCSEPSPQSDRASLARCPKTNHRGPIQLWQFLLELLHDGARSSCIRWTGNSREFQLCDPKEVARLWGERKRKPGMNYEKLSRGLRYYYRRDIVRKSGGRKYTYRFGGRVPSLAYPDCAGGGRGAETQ
Outline: as §1

ETV1 = ETV1 (Homo sapiens, UniProt P50549 1-477); details: protein: recombinant; tags: N-terminal GST; dsDNA, one strand shown
Outline: as §1

ERF = molecular target: T4, ERF (Homo sapiens, UniProt P50548 1-548); details: protein: recombinant; tags: N-terminal GST; dsDNA, one strand shown
T4 sequence: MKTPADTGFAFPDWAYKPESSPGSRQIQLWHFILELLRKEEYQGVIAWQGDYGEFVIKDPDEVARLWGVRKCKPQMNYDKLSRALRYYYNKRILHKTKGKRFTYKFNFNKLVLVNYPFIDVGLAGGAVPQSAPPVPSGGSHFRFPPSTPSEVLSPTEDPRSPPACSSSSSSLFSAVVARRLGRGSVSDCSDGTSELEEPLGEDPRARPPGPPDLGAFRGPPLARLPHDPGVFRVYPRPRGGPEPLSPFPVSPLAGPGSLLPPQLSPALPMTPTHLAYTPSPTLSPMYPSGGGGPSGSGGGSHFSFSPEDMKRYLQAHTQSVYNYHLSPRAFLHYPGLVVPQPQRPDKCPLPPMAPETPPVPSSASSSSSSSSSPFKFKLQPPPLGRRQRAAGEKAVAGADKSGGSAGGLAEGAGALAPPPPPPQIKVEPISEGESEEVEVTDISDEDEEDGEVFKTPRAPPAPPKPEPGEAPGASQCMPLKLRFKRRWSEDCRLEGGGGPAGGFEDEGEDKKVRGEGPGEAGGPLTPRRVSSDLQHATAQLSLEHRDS
Outline: as §1

ETS2 = molecular target: T5, ETS2 (Homo sapiens, UniProt P15036 1-469); details: protein: recombinant; tags: N-terminal GST; dsDNA, one strand shown
T5 sequence: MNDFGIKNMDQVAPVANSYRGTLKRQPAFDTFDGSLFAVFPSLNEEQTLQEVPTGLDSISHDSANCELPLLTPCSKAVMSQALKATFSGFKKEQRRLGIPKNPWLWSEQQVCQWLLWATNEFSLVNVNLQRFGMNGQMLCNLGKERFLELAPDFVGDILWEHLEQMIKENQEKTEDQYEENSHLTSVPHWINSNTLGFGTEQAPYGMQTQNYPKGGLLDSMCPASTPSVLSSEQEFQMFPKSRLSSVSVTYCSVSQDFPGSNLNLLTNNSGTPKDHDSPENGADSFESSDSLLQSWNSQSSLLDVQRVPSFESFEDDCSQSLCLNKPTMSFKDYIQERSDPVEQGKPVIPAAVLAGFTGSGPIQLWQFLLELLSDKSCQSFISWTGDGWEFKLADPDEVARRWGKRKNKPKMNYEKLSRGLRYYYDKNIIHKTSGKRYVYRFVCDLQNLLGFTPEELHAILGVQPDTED
Outline: as §1

ETV7 = molecular target: T6, ETV7 (Homo sapiens, UniProt Q9Y603 1-341); details: protein: recombinant; tags: N-terminal GST; dsDNA, one strand shown
T6 sequence: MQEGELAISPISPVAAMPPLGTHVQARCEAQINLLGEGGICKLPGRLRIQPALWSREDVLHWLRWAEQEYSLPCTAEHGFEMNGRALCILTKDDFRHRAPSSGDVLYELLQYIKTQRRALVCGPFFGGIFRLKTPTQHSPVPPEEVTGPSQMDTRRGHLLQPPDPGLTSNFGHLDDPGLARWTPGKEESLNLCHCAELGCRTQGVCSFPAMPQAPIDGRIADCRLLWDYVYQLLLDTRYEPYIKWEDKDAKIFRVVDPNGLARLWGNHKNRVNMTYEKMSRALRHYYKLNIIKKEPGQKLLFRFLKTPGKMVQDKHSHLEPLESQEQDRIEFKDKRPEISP
Outline: as §1

ETV3 = molecular target: T7, ETV3 (Homo sapiens, UniProt P41162-2 1-143); details: protein: recombinant; tags: N-terminal GST; dsDNA, one strand shown
T7 sequence: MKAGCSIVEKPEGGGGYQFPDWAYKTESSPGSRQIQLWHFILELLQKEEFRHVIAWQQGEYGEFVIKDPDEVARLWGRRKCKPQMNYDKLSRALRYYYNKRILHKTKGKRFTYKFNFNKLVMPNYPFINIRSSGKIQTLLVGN
Outline: as §1

ETV6 = ETV6 (Homo sapiens, UniProt P41212 1-452); details: protein: recombinant; tags: N-terminal GST; dsDNA, one strand shown
Outline: as §1

FEV = molecular target: T8, FEV (Homo sapiens, UniProt Q99581 1-238); details: protein: recombinant; tags: N-terminal GST; dsDNA, one strand shown
T8 sequence: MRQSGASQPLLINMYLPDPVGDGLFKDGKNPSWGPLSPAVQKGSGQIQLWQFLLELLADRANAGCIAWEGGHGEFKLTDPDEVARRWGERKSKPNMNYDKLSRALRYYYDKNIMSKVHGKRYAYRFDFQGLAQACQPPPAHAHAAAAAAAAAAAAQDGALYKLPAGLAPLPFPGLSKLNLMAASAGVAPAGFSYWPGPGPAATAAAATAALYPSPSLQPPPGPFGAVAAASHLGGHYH
Outline: as §1

CRX = CRX (Homo sapiens, UniProt O43186 1-299); details: protein: recombinant; tags: N-terminal GST; dsDNA, one strand shown
Outline: as §1

ETV3L = molecular target: T9, ETV3L (Homo sapiens, UniProt Q6ZN32 1-361); details: protein: recombinant; tags: N-terminal GST; dsDNA, one strand shown
T9 sequence: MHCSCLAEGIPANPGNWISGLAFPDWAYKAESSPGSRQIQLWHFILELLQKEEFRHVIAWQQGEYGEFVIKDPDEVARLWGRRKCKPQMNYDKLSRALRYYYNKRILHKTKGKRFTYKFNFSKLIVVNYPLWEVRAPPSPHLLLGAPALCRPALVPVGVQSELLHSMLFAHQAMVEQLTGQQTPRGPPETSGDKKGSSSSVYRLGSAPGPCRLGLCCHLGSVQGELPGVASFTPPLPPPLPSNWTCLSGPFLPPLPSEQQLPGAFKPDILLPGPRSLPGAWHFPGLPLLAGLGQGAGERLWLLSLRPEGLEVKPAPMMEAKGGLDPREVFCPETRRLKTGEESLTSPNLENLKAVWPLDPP
Outline: as §1

SPDEF = molecular target: T10, SPDEF (Homo sapiens, UniProt O95238 1-335); details: protein: recombinant; tags: N-terminal GST; dsDNA, one strand shown
T10 sequence: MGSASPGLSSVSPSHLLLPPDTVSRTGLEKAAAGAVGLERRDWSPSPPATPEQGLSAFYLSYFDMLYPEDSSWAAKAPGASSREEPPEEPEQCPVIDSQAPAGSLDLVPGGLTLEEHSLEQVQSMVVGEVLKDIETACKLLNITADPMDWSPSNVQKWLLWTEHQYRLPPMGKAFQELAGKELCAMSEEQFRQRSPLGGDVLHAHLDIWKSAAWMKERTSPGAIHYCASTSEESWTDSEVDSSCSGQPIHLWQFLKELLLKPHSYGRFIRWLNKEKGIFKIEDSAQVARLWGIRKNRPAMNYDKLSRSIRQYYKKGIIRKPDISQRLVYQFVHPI
Outline: as §1

ELF5 = molecular target: T11, ELF5 (Homo sapiens, UniProt Q9UKW6-2 1-255); details: protein: recombinant; tags: N-terminal GST; dsDNA, one strand shown
T11 sequence: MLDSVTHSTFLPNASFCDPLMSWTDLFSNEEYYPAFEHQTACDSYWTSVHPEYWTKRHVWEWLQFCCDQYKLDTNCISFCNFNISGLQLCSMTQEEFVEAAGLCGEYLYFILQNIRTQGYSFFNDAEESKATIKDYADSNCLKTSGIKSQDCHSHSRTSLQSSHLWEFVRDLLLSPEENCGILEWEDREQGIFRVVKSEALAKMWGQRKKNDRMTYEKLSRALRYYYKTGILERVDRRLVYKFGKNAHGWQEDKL
Outline: as §1

Sequence of HSF1 (Q00613 whole entry): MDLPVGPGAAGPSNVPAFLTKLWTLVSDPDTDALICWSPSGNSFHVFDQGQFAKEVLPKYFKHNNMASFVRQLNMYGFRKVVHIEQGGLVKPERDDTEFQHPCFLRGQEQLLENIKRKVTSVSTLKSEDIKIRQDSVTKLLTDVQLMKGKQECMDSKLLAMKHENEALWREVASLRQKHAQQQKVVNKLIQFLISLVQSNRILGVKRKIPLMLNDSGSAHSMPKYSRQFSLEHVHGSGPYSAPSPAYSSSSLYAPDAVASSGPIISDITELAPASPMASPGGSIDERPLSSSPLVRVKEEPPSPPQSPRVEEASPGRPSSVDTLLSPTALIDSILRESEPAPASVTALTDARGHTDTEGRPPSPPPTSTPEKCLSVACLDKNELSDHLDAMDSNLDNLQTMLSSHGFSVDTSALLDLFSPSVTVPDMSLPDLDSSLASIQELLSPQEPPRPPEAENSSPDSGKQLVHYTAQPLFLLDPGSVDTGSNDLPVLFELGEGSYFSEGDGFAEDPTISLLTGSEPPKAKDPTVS
Sequence of ETV5 (P41161 whole entry, the tested form may be a part): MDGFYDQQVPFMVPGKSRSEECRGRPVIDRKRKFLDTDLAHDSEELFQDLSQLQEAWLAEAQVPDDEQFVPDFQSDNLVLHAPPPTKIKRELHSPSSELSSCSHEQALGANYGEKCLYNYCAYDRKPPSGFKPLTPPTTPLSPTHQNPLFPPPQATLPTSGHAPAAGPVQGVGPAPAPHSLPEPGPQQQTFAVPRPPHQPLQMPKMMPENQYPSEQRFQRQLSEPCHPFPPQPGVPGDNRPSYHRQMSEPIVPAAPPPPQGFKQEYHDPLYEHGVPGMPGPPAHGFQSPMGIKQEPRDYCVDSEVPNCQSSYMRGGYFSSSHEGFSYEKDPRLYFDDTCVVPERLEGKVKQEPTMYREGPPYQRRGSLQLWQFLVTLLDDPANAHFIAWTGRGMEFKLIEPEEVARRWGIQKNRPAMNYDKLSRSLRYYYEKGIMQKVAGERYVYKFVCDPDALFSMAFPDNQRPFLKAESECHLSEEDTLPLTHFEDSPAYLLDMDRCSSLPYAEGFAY
Sequence of ETV6 (P41212 whole entry): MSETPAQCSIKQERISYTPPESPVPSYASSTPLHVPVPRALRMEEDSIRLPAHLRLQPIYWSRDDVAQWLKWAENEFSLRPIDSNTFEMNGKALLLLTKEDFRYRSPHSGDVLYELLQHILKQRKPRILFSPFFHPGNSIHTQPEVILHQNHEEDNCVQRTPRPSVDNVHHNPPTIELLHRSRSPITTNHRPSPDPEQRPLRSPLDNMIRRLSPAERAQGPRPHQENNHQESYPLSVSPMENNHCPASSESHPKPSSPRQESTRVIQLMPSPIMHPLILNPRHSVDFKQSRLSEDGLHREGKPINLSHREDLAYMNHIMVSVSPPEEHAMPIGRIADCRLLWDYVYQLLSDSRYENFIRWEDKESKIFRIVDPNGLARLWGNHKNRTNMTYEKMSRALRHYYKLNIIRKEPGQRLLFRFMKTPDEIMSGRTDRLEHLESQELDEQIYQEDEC
Sequence of ETV1 (P50549 whole entry): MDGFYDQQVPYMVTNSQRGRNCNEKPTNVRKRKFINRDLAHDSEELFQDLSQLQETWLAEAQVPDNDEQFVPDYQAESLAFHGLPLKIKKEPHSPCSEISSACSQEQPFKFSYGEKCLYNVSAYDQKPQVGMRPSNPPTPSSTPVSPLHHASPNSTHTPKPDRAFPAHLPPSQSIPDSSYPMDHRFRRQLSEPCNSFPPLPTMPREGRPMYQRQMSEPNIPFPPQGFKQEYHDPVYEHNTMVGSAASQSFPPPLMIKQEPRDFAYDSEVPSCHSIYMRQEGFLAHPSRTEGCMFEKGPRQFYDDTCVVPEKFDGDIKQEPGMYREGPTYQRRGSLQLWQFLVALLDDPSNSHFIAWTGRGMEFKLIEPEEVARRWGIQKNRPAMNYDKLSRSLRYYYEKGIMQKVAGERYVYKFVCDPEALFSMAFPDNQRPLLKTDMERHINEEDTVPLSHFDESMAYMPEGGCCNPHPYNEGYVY
Sequence of ELF4 (Q99607 whole entry): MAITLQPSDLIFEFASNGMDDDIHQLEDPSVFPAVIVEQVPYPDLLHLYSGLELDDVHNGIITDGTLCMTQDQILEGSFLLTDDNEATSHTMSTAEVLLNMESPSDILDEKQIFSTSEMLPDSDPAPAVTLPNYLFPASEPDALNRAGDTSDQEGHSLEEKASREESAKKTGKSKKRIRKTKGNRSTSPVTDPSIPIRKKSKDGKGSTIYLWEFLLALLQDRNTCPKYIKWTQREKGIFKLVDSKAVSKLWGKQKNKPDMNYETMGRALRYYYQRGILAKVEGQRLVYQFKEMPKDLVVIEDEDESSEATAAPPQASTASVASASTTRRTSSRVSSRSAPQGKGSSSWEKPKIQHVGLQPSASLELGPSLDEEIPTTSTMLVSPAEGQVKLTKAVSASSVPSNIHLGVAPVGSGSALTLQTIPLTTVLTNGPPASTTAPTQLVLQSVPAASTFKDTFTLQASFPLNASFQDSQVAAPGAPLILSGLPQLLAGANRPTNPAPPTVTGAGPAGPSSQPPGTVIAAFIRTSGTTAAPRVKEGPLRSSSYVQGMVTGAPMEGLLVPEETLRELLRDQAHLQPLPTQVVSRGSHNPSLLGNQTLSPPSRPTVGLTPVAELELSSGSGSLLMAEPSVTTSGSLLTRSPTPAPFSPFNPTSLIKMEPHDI
Sequence of CRX (O43186 whole entry): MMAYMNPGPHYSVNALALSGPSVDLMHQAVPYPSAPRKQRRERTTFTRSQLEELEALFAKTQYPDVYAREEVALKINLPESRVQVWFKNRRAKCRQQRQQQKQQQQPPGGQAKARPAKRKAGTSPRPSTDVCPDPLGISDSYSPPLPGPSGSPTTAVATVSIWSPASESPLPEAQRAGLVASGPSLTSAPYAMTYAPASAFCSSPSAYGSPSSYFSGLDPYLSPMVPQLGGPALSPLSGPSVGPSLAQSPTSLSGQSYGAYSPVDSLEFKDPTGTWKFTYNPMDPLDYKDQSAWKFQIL

Sequence	binding signal (ETV5)	binding signal (HSF1)	binding signal (SPIC)	binding signal (ELF4)	binding signal (ELK4)	binding signal (ETV2)	binding signal (ETV1)	binding signal (ERF)	binding signal (ETS2)	binding signal (ETV7)	binding signal (ETV3)	binding signal (ETV6)	binding signal (FEV)	binding signal (CRX)	binding signal (ETV3L)	binding signal (SPDEF)	binding signal (ELF5)
CAGATG	1.01 fold enrichment (6-mer frequency, TF over GST control)	1.01 fold enrichment (6-mer frequency, TF over GST control)	1.12 fold enrichment (6-mer frequency, TF over GST control)	1.02 fold enrichment (6-mer frequency, TF over GST control)	1.06 fold enrichment (6-mer frequency, TF over GST control)	1.01 fold enrichment (6-mer frequency, TF over GST control)	1.01 fold enrichment (6-mer frequency, TF over GST control)	1.11 fold enrichment (6-mer frequency, TF over GST control)	1.05 fold enrichment (6-mer frequency, TF over GST control)	1.13 fold enrichment (6-mer frequency, TF over GST control)	1.02 fold enrichment (6-mer frequency, TF over GST control)	1.03 fold enrichment (6-mer frequency, TF over GST control)					
TCGCAA	1.06 fold enrichment (6-mer frequency, TF over GST control)	1.22 fold enrichment (6-mer frequency, TF over GST control)	1.32 fold enrichment (6-mer frequency, TF over GST control)	1.15 fold enrichment (6-mer frequency, TF over GST control)	1.03 fold enrichment (6-mer frequency, TF over GST control)	1.18 fold enrichment (6-mer frequency, TF over GST control)	1.1 fold enrichment (6-mer frequency, TF over GST control)	1.27 fold enrichment (6-mer frequency, TF over GST control)	1.05 fold enrichment (6-mer frequency, TF over GST control)	1.01 fold enrichment (6-mer frequency, TF over GST control)	1.13 fold enrichment (6-mer frequency, TF over GST control)	1.09 fold enrichment (6-mer frequency, TF over GST control)	1.11 fold enrichment (6-mer frequency, TF over GST control)	1.05 fold enrichment (6-mer frequency, TF over GST control)	1.1 fold enrichment (6-mer frequency, TF over GST control)	1.09 fold enrichment (6-mer frequency, TF over GST control)	1.06 fold enrichment (6-mer frequency, TF over GST control)

From article PMC7862700, “An all-to-all approach to the identification of sequence-specific readers for epigenetic DNA modifications on cytosine”
